Assay outcomes as filed in PubChem BioAssay.
Hits are enriched below; roughly 4.6% of the tested compounds scored in any of these assays.
Epigenetic derep = Quantitative High-Throughput Screen for Regulators of Epigenetic Control | murine LDR cells, GFP reporter derepression, 30 h | 280,000 tested, 0.2% active | Potency, µM (titrated, usually from 53.9 µM), without a hit: at the highest dose GFP activation, usual class: activators; active = well fitted activation curve with a large enough effect; inconclusive = small, poorly fitted or top-dose-only effect; also: potency is read from the fitted curve at half-maximal effect; % of control where 0% means no effect; nearly all actives have a fitted effect of over 60% in size
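Murine LDR cells carrying a silenced, genomically integrated CMV-driven GFP reporter were exposed to compound for 30 hours at 37 C. After PBS washes, GFP-positive cells (20–120 um objects) were counted by laser-scanning microplate cytometry.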
D1 antagonist = Antagonist of Human D 1 Dopamine Receptor: qHTS; D(1A) dopamine receptor (Homo sapiens), P21728; HEK293 TREx D1 cells, calcium flux, dopamine EC80; hits give low values; activity change, negative = inhibition, % at 10 µM; 360,000 tested, 3.2% active; in the data active = activity change below about -30%; also: % is scaled to controls: 0 for no effect and ±100 for the full control effect
Target sequence (P21728 whole entry, looked up): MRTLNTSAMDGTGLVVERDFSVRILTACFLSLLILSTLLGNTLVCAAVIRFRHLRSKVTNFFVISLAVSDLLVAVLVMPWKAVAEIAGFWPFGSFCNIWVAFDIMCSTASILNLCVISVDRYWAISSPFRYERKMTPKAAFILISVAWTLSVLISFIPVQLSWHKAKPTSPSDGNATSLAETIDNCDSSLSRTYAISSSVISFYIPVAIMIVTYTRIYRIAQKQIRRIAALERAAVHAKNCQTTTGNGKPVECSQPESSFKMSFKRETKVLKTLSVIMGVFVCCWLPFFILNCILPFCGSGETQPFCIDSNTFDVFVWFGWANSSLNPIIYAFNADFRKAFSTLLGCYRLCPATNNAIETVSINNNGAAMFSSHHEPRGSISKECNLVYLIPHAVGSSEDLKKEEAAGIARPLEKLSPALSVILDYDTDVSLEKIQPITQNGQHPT
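Tetracycline-induced HEK293 T-REx cells with force-coupled D1 receptor were loaded with a no-wash calcium dye. Compound was added after a 10 s baseline and read kinetically for 180 s; EC80 dopamine was then added and calcium flux followed another 180 s.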
TRHR ag = qHTS for Small Molecule Agonists and Allosteric Enhancers of Human TRH Receptor: Primary Screen for Agonists | 360,000 tested, 0.18% active | AID 493084, 2011 | Thyrotropin-releasing hormone receptor (Homo sapiens), P34981 | activation, % at 2 µM | TRHR cells, calcium flux fluo-8, FDSS agonist mode; also: 0% is about no effect
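Agonist-mode FDSS calcium read (Ex 480/Em 530, 1 s cycles) in 1536-well TRHR cells with fluo-8 dye, after 10-cycle baseline and 23 nL compound addition; TRH at EC20 (10 nM final) added afterwards for the enhancer phase.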
TRHR enhancer = qHTS for Small Molecule Agonists and Allosteric Enhancers of Human TRH Receptor: Primary Screen for Enhancers; AID 493056, 2011; 360,000 tested, 0.66% active; Thyrotropin-releasing hormone receptor (Homo sapiens), P34981; enhancement, % at 2 µM; TRHR cells, fluo-8 calcium fluorescence, EC20 TRH enhancement; in the data active = enhancement above about 30%; also: 0% is about no effect
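Enhancer read-out: after compound pinning and an initial kinetic agonist-mode read, an EC20 of TRH (10 nM final) was injected and fluo-8 calcium signal (Ex 480/Em 530) followed at 1 s/cycle for 100 cycles in TRHR-expressing cells.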
D1 potentiator = Potentiators of Human D1 Dopamine Receptor: qHTS. D(1A) dopamine receptor (Homo sapiens), P21728. HEK293 TREx D1 cells, calcium flux, dopamine EC20 potentiation. potentiation, % at 10 µM. 360,000 tested, 0.036% active. AID 504651, 2011; in the data active = potentiation above about 30%; also: 0% is about no effect
D1 ag = Allosteric Agonists of the Human D1 Dopamine Receptor: qHTS | AID 504660, 2011 | HEK293 T-REx D1 cells, calcium flux, agonist mode | activation, % at 2 µM | 360,000 tested, 1% active; also: 0% is about no effect
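Inducible HEK293 T-REx D1 cells, force-coupled to calcium signalling, were plated at 4000 cells/well with tetracycline and held overnight at 30 C. After no-wash calcium dye loading, compound-evoked calcium rise over 180 s flagged agonists.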
Active calls of the source: *; ? = inconclusive; nt = no result shown; ! = not confirmed by another sample. Rule as the data show it, unless noted: active = activation above about 30%; inactive = the rest.

SMILES	Epigenetic derep	D1 antagonist	TRHR ag	TRHR enhancer	D1 potentiator	D1 ag
Cc1ccccc1-c1ccc(C(=O)NCc2ccccc2)o1	2%	-42*	0	0	-8	-1
COc1ccc(-c2cn(-c3ccccc3)c3[n+]2CCS3)cc1	2%	-53*!	0	2	-7	2
O=C(N/N=C/c1ccco1)c1cc(-c2ccccc2)n[nH]1	-1%	-1	0	1	-7	-1
CC1=C(/C=C/C(C)=C/C=C/C(C)=C/C=C/C=C(C)/C=C/C=C(C)/C=C/C2=C(C)C(=O)C(O)CC2(C)C)C(C)(C)CC(O)C1=O (centres undefined)	-4%	nt	nt	nt	nt	nt
Nc1c(C(=O)CSc2nccn2-c2cccc(F)c2)c(=O)[nH]c(=O)n1C1CC1	nt	-31*	0	-5	-3	3
Cc1ccc(Cl)cc1NC(=S)N(CCCN1CCOCC1)Cc1ccco1	6%	-52*	0	0	-12	3
O=C(c1ccco1)N1CCN(c2nc(-c3ccc(F)cc3)cs2)CC1	-1%	-42*	0	3	-6	2
CC(=O)Cc1nsc(NC(=O)c2ccc(-c3ccc(Cl)cc3Cl)o2)n1	-1%	-31*	0	4	-9	4
Cc1ccc(/C=C2\Oc3cc(OC(=O)N4CCOCC4)ccc3C2=O)cc1	0%	-25	0	-7	-6	0
Cc1ccc(C(=O)c2c(N)c(C(=O)Nc3cccc(C(F)(F)F)c3)c3ccccn23)cc1	-4%	-9	-2	8	-2	7
COC(=O)c1ccc(NC(=O)c2cccc(OC)c2)cc1	-1%	-52*	-1	-9	-3	23
CC(=O)n1c2ccccc2c2ccccc21	0%	-3	0	3	-4	0
O=C(C1CCC(Cn2c(=O)c3sccc3n(Cc3cccc(F)c3)c2=O)CC1)N1CCCCC1 (centres undefined)	1%	11	-1	-1	-5	10
COc1ccc(C(=O)c2sc3nc(-c4ccc(OC)cc4)ccc3c2N)cc1	16%	-8	13	3	-6	61*
O=C(NC1CCCC1)c1ccc(CS(=O)Cc2ccccc2Cl)o1 (centres undefined)	nt	2	0	-8	3	0
Cc1ccc(/C=C2/Sc3ccc(C(=O)N4CCN(C)CC4)cc3NC2=O)cc1	nt	-82*	1	29	-24	17
COc1ccc(N(Cc2cc3cccc(C)c3[nH]c2=O)C(=O)c2cccc(Cl)c2)cc1	0%	0	1	-2	1	1
CCc1ccccc1-n1nnnc1SCC(=O)Nc1ccc(N2CCN(C)CC2)cc1	nt	-60*	0	-2	-6	3
CCOc1ccc(/C=C/c2nc3ccccc3n2S(=O)(=O)c2ccc(Br)cc2)cc1	-1%	7	0	-4	3	2
COC(=O)C1=C(C)NC(=O)C1(NC(=O)c1ccc(Cl)cc1)C(F)(F)F (centres undefined)	3%	-21	1	-6	1	3
O=C(CN1C(=O)COc2ccc(S(=O)(=O)N3CCOCC3)cc21)NCc1ccc(F)cc1	-1%	15	0	-3	-4	1
Cn1c(SCc2ccc(F)cc2)nc2ccc(C(=O)NCc3ccc(F)cc3)cc21	1%	-32*	2	6	-3	13
CCOc1ccc(S(=O)(=O)N2CCC(C(=O)N3CCCCCC3)CC2)cc1Cl	nt	-40*	0	-5	-8	9
COc1ccc(C(CCNCc2ccc(N(C)C)cc2)c2ccccc2)cc1 (centres undefined)	nt	4	1	6	0	28
CCOC(=O)C1=NN(C(=O)c2cccc(Br)c2)C(O)(C(C)(C)C)C1 (centres undefined)	3%	-9	22	-8	-10	51*
SMILES	Epigenetic derep	D1 antagonist	TRHR ag	TRHR enhancer	D1 potentiator	D1 ag
CCCCN(CCCC)CCNC(=O)Cn1nc(CC)n2c(cc3sccc32)c1=O	0%	-15	1	-3	-3	1
CCOC(=O)C1=NN(c2ccccc2)C2C(=O)N(c3ccccc3OC)C(=O)C12 (centres undefined)	-1%	11	-1	0	3	5
CCC(Sc1nc2n[nH]c(C)c2c(=N)n1-c1ccc(Br)cc1)C(=O)N(CC)CC (centres undefined)	3%	-5	0	-1	0	10
N#C/C(=C\c1ccc[nH]1)S(=O)(=O)c1ccccc1	-2%	-32*	2	-1	-2	20
COc1cc2nc(/C=C/c3ccc(N(C)C)cc3)sc2cc1SC	11µM*	12	85*	6	35*	554*
COC(=O)c1nc2ccc(C)cn2c1F	0%	-58*	0	-4	-4	0
O=C1c2ccccc2C(=O)N1OCCOCCOCCON1C(=O)c2ccccc2C1=O	-1%	-15	0	-6	-7	0
CN(c1ccc(OCC(=O)OCC(=O)Nc2ccccc2F)cc1)S(=O)(=O)c1cccs1	0%	-40*	3	10	-6	36*
CCn1c(=N)c(C(=O)NC2CCCCC2)cc2c(=O)n3cc(C)ccc3nc21	1%	-31*	1	-5	0	2
COc1cccc(N2CCN(c3c4c(nc5ncnn35)CCC4)CC2)c1	1%	-30*	0	-7	-7	5
Nc1nonc1-n1nnc(C(=O)N/N=C/c2ccc(F)cc2)c1-c1ccc2c(c1)OCO2	nt	7	0	5	3	2
Cc1ccc(/C=C(\C#N)C(=O)Nc2cccc(Br)c2)o1	3%	4	2	-2	-1	4
CCOc1ccc(CCNC(=O)c2cccc(C#N)c2)cc1OCC	-1%	0	0	1	-1	5
O=C(CSc1nc(=O)[nH]c2c1CCCC2)Nc1cc(C(F)(F)F)cc(C(F)(F)F)c1	nt	7	0	0	-4	-1
Cc1ccc(CNC(=S)Nc2ccc(C)c([N+](=O)[O-])c2)cc1	-1%	-31*	3	-4	-7	38*
O=C(O)c1ccc(S(=O)(=O)NCc2cccnc2)cc1	nt	2	0	35*	-2	2
CCc1cc2c(-c3ccccc3)cc(=O)oc2c2c1OCN(Cc1ccc(F)cc1)C2	2%	5	9	-3	2	20
COc1ccc(OCc2cccc(C(=O)Nc3ccc(CN4CCCCC4)cc3)c2)cc1	1%	-20	3	-2	-11	48*
